# Measurements as given in PubChem BioAssay (NCI).
# Values joined by “and” are separate entries in the source; they are usually repeats but may differ in a detail not shown here. Identical values can stand only once. The panel holds about 79,000 compounds, 15% with a hit somewhere; the sample as a whole holds those more often. Unmarked numbers belong to inactive results. Active and inactive are the calls of the source. Cut-off read from the data, not from the text of the source: active = growth inhibition above about 70%; inactive = the rest.
# Assays:
# [1] = NCI Yeast Anticancer Drug Screen. Data for the rad50 strain (AID 155);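 note: 0% = growth of vehicle-only cultures of the same strain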; details: S. cerevisiae rad50 strain growth inhibition, stronger effect = higher value
# How it was run: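 Growth of the mutant yeast was measured after compound exposure and referenced to vehicle-treated cultures.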
# [2] = NCI Yeast Anticancer Drug Screen. Data for the mec2-1 strain (AID 157); details: S. cerevisiae mec2-1 strain, stronger effect = higher value
# How it was run: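 Strain: mec2-1 (DNA repair/cell cycle alteration). Compound exposure, then growth measured; inhibition expressed relative to vehicle.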
# [3] = NCI Yeast Anticancer Drug Screen. Data for the sgs1 mgt1 strain (AID 161);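 note: 0% = growth of cultures given vehicle only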; details: S. cerevisiae sgs1 mgt1 strain, stronger effect = higher value
# How it was run: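 Read-out: growth inhibition vs vehicle controls. Cells: mutant yeast strain deficient in DNA damage repair.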
# [4] = NCI Yeast Anticancer Drug Screen. Data for the cln2 rad14 strain (AID 165);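 note: 0% = growth equal to vehicle treated cultures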; details: S. cerevisiae cln2 rad14 strain, stronger effect = higher value
# How it was run: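 Compounds are applied to the cln2 rad14 yeast strain, and growth is then compared with that of vehicle-treated cultures to give inhibition.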
# [5] = NCI Yeast Anticancer Drug Screen. Data for the bub3 strain (AID 167); details: S. cerevisiae bub3 mutant strain, stronger effect = higher value
# How it was run: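 Whole-cell yeast assay. The mutant strain was incubated with compounds, and growth inhibition was determined by comparison with vehicle-treated cells.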
# [6] = NCI Yeast Anticancer Drug Screen. Data for the mlh1 rad18 strain (AID 175); details: S. cerevisiae mlh1 rad18 strain growth inhibition, stronger effect = higher value
# How it was run: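 Read-out is yeast growth inhibition, calculated against vehicle-only controls. The compound was applied to a strain engineered with DNA damage repair alterations.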
# [7] = at 5.0 µM (retest, dose inferred, filed as 0.5)
# [8] = at 50.0 µM (retest, dose inferred, filed as 5.0)
Structure (SMILES),"growth inhibition [1, 7]","growth inhibition [1, 8]",growth inhibition ([1]; at 50.0 µM),"growth inhibition [2, 7]","growth inhibition [2, 8]",growth inhibition ([2]; at 50.0 µM),"growth inhibition [3, 7]","growth inhibition [3, 8]",growth inhibition ([3]; at 50.0 µM),"growth inhibition [4, 7]","growth inhibition [4, 8]",growth inhibition ([4]; at 50.0 µM),"growth inhibition [5, 7]","growth inhibition [5, 8]",growth inhibition ([5]; at 50.0 µM),"growth inhibition [6, 7]","growth inhibition [6, 8]",growth inhibition ([6]; at 50.0 µM)
O=C1c2ccccc2-c2cccc3cccc1c23,3%,-52%,-13.8% and 32.1%,-12%,-26%,4.65% and 0.55%,-9%,-40%,-14.2% and -19.6%,-6%,-17%,-0.75% and 63.6%,-15%,-88%,-2.35% and 10.1%,-1%,-39%,-6.8% and 24.3%
c1ccc(C(C(=Nc2ccc(Cc3ccc(N=C(C(c4ccccc4)c4ccccc4)N4CC4)cc3)cc2)N2CC2)c2ccccc2)cc1,5%,86% (active),85.6% (active),42%,59%,92.5% (active),5%,70% (active),94.1% (active),8%,62%,77.2% (active),5%,87% (active),85.8% (active),11%,71% (active),91.7% (active)
CCC[CH2][Sn]1([CH2]CCC)[O]C(c2ccccn2)S(=O)(=O)[O]1 (configuration not stated),19%,19%,90.2% (active),12%,12%,91.2% (active),18%,18%,90.1% (active),5%,5%,90.5% (active),1%,1%,91.3% (active),10%,10%,88.3% (active)
Oc1c(Cl)cc(-c2cc(Cl)c(O)c(Cl)c2)cc1Cl,95% (active),94% (active),84.2% (active),96% (active),97% (active),89% (active),89% (active),97% (active),89.7% (active),57%,98% (active),87.6% (active),92% (active),96% (active),86.7% (active),99% (active),99% (active),84.9% (active)
